Data: PubChem BioAssay
Active and inactive are the calls of the source.

Columns and labels:
Albumin (Bos taurus) = Albumin (Bos taurus) (UniProt P02769); test: bovine serum albumin binders on microarray, profiling panel, artefact control for SMM control protein annotation, biochemical, small-molecule microarray, Alexa647 label, 635/667 nm fluorescence (AID 1118); details: BSA-A647 binding, fluorescence 635 nm, higher = more signal;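 note: score merges 667 nm emission intensity and signal-to-noise per printed compound spot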
[1] = small-molecule microarray binders of probe aXIP, primary screen, biochemical, NeuroSMM set, 635/667 nm fluorescence (AID 1119); details: higher = more signal, called active from +8 up or from −8 down;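 note: probe is the protein aXip251-270 applied at 1 µg/mL to compound-printed slides; binding of probe to printed compounds measured as 667 nm fluorescence plus signal to noise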
[2] = small-molecule binders of probe aNOTCH3, primary screen, biochemical, small-molecule microarray, 635/667 nm fluorescence (AID 1120); details: higher = more signal;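 note: probe is a biotin-tagged antibody raised against NOTCH3 rather than NOTCH3 protein; score merges spot fluorescence near 667 nm with spot signal to noise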
[3] = small-molecule binders of probe aNOTCH2, primary screen, biochemical, small-molecule microarray, 635/667 nm fluorescence (AID 1121); details: higher = more signal;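 note: score merges feature fluorescence read at 667 nm with its signal to noise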
[4] = molecular target: Carbonic anhydrase 2 (Homo sapiens) (UniProt P00918); test: CAII small-molecule binders, profiling panel, biochemical, small-molecule microarray, Alexa647-labelled CAII (AID 1122); details: CAII-A647 binding fluorescence, higher = more signal
[5] = COS7 lysate on small-molecule microarray, probe aHis, 635 nm (AID 1123); details: COS7 cell lysate, fluorescence, higher = more signal;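 note: z-score combines 667nm fluorescence intensity with signal-to-noise per printed compound spot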
[6] = compound binding in COS7 lysate, probe aLAP1, primary screen, cell lysate, small-molecule microarray (AID 1124); details: probe aLAP1, fluorescence, higher = more signal;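 note: lysate comes from COS7 cells expressing LAP1 and is applied at 0.3 µg/mL; score merges spot fluorescence near 667 nm with signal-to-noise over triplicate slides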
Sam68 (KHDRBS1) = test: Sam68 small-molecule binders, primary screen, biochemical, small-molecule microarray, 635 nm fluorescence (AID 1125); details: small-molecule microarray binding, higher = more signal;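 note: score merges 667 nm channel intensity with signal to noise over triplicate slides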
[7] = system: Chordin-like protein 2 (CHRDL2); test: CHRDL2 small-molecule binders, primary screen, biochemical, small-molecule microarray, 635 nm fluorescence (AID 1126); details: small-molecule microarray binding, fluorescence 635 nm; higher = more signal;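 note: printed compound slides probed with Chrdl2 protein at 4 µg/mL for 1 h at 4 C; score merges 667 nm emission intensity with signal to noise over three replicate slides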
[8] = molecular target: Concanavalin-A (Canavalia ensiformis) (UniProt P02866); test: ConA small-molecule binders, primary screen, artefact control for SMM control protein annotation, biochemical, small-molecule microarray, Alexa647 label, 635 nm (AID 1127); details: ConA-A647 binding fluorescence, higher = more signal;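 note: z combines 667 nm emission intensity with signal-to-noise across three replicate slides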
[9] = anti-His antibody binders, primary screen, artefact control for SMM control protein annotation, biochemical, small-molecule microarray, 635 nm fluorescence (AID 1128); details: anti-His Alexa647 antibody binding, higher = more signal;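 note: score merges feature fluorescence with signal-to-noise for each printed compound spot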
[10] = system: Human papillomavirus type 1a E7 protein (residues 1-88); test: HPV1a E7 small-molecule binders, primary screen, biochemical, small-molecule microarray, residues 1-88, 635 nm (AID 1129); details: small-molecule microarray binding, fluorescence 635 nm; higher = more signal
[11] = molecular target: Focal adhesion kinase 1 (Homo sapiens) (UniProt Q05397); test: small-molecule microarray binders of FAK, primary screen, biochemical, 635/667 nm fluorescence, BSA, DTT (AID 1130); details: PTK2 binding, 635 nm fluorescence, higher = more signal;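 note: composite of spot emission at 667 nm and signal to noise over triplicate slides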
[12] = system: Fibrinogen (Alexa647-labelled); test: fibrinogen binders on compound microarrays, profiling panel, artefact control for SMM control-protein annotation, biochemical, small-molecule microarray, 635/667 nm fluorescence (AID 1131); details: fibrinogen-A647 binding fluorescence, higher = more signal;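 note: z-score merges 667 nm fluorescence with per-spot signal-to-noise over triplicate slides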
[13] = molecular target: Follistatin (Homo sapiens) (UniProt P19883); test: follistatin binders on small-molecule microarrays, primary screen, biochemical, small-molecule microarray, 635/667 nm fluorescence (AID 1132); details: FST binding, 635 nm fluorescence, higher = more signal
[14] = molecular target: Fibroblast growth factor 2 (Homo sapiens) (UniProt P09038); test: FGF2 binders on small-molecule microarrays, primary screen, biochemical, small-molecule microarray, 635/667 nm fluorescence (AID 1133); details: small-molecule microarray binding, FGF2, fluorescence 635/667; higher = more signal
[15] = mitochondrial membrane potential change in A549 cells, profiling panel, cell-based, JC-1 fluorescence, basal, 24 h, 100 nL (AID 1138); details: higher = more signal;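 note: A549 lung adenocarcinoma cells under basal conditions with no added stimulus; test concentration not given here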
Lefty1 = Lefty1 binders on small-molecule microarrays, primary screen, biochemical, small-molecule microarray, 635/667 nm fluorescence (AID 1139); details: small-molecule microarray binding, fluorescence 635/667; higher = more signal
[16] = system: wheat germ agglutinin (Triticum aestivum), Alexa647-labelled; test: wheat germ agglutinin binders on compound microarrays, profiling panel, artefact control for SMM control-protein annotation, biochemical, small-molecule microarray, 635/667 nm fluorescence (AID 1140); details: WGA-A647 binding, 635 nm fluorescence, higher = more signal;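 note: score merges 667 nm feature emission with signal to noise over triplicate slides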
[17] = molecular target: Luciferin 4-monooxygenase (Photinus pyralis) (UniProt P08659); test: firefly luciferase enzyme inhibitors, primary screen, biochemical, luminescence, purified enzyme, 2006 set (AID 1141); details: SteadyGlo luminescence, 30 min, higher = more signal, called active from +8 up or from −8 down;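 note: cell-free assay with purified firefly luciferase at 100 ng per well in PBS; test concentration not given here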
Chain of Luciferin 4-monooxygenase (Photinus pyralis) (P08659 whole entry, looked up): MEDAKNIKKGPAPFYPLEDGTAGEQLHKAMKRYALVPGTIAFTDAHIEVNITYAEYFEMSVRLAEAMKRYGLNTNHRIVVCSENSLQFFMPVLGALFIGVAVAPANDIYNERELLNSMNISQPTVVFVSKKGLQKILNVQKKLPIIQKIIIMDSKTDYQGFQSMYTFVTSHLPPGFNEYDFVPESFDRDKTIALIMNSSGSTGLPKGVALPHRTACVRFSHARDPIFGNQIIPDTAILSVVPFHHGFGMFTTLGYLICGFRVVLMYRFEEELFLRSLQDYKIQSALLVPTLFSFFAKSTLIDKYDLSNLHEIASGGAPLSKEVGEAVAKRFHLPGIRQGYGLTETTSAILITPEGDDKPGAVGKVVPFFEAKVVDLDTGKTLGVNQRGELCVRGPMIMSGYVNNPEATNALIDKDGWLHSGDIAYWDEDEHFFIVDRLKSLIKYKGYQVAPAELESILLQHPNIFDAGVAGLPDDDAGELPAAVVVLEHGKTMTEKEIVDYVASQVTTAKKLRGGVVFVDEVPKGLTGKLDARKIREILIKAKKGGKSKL

Chain of Concanavalin-A (Canavalia ensiformis) (P02866 whole entry, looked up): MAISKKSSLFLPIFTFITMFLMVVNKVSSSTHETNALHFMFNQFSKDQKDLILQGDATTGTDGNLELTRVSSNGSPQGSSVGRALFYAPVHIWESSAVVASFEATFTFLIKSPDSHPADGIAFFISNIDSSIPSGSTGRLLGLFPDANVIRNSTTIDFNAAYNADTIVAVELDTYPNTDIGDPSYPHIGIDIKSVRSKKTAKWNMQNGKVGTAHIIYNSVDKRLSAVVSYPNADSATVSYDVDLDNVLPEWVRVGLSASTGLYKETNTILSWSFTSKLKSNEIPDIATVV
Chain of Follistatin (Homo sapiens) (P19883 whole entry, looked up): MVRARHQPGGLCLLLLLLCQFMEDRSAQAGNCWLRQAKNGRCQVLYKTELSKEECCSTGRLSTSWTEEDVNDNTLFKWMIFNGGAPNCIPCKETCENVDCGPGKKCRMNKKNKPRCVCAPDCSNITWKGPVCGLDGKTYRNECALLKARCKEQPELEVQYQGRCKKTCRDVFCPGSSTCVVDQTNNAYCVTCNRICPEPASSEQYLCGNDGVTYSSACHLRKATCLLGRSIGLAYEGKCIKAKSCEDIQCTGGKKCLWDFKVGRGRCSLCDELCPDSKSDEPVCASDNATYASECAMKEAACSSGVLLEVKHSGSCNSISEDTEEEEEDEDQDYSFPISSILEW
Chain of Albumin (Bos taurus) (P02769 whole entry, looked up): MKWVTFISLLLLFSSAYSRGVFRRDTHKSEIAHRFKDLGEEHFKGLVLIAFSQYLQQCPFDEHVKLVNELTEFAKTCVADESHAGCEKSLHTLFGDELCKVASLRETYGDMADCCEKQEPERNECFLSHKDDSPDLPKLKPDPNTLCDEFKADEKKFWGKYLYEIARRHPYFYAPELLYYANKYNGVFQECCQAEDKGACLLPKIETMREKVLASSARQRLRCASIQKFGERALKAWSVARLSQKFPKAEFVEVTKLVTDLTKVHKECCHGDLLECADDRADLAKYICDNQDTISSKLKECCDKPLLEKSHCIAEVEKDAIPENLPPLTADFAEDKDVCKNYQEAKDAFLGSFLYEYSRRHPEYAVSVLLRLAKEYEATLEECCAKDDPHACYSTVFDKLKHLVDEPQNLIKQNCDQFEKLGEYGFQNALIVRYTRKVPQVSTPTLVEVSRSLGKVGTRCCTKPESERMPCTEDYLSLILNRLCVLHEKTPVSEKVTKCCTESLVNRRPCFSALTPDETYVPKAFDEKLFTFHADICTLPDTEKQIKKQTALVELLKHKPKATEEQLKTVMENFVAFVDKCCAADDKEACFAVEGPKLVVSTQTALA
Chain of Fibroblast growth factor 2 (Homo sapiens) (P09038 whole entry, looked up): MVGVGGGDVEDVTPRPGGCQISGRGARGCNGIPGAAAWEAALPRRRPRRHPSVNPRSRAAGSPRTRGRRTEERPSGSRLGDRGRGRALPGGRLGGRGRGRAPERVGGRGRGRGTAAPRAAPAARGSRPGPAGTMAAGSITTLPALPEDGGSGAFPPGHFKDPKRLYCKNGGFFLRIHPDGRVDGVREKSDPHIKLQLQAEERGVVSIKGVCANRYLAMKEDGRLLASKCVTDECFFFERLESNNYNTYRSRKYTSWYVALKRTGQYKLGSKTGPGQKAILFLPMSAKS
Chain of Focal adhesion kinase 1 (Homo sapiens) (Q05397 whole entry, looked up): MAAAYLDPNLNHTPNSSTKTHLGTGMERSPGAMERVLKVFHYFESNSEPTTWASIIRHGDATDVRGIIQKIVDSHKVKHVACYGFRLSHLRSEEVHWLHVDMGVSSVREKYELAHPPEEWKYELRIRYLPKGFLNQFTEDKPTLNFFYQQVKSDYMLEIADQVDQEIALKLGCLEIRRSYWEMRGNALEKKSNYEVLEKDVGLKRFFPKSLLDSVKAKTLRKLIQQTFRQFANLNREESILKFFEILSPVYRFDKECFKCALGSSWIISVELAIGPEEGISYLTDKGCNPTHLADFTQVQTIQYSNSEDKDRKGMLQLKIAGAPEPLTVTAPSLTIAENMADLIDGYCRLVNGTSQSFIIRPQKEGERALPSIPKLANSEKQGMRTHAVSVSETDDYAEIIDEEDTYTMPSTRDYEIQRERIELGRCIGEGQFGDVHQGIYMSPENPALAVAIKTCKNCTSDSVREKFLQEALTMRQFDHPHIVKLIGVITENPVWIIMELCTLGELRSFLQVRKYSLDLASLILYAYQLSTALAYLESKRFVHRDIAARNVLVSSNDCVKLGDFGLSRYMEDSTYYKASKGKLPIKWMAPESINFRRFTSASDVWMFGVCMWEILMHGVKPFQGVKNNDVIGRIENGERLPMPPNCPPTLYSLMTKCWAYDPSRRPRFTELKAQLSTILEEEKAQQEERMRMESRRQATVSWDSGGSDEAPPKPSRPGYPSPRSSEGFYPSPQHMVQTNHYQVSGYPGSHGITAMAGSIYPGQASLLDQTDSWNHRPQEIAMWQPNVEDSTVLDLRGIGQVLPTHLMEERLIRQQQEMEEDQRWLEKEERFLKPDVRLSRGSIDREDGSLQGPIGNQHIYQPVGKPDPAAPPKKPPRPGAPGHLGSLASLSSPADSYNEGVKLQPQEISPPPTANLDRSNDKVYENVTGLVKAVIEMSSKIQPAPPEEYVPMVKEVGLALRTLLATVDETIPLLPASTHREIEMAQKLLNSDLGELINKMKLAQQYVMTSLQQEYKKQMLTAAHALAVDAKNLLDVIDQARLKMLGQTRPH

SMILES	composite z-score (Albumin (Bos taurus))	composite Z-score [1]	composite z-score [2]	composite z-score [3]	composite z-score [4]	composite z-score [5]	composite z-score [6]	composite z-score (Sam68 (KHDRBS1))	composite z-score [7]	composite z-score [8]	composite z-score [9]	composite z-score [10]	composite z-score [11]	composite z-score [12]	composite z-score [13]	composite z-score [14]	z-score [15]	composite z-score (Lefty1)	composite z-score [16]	z-score [17]
CCCCCN1CC=CC23O[C@@H]4C=CCOC(=O)[C@@H]4[C@H]2C(=O)N(C(C)CO)[C@@H]3C1=O (stereo not given in full)	0.755	-0.294 (inactive)	-0.403	-0.12	0.863	-0.284	-0.0739	-1.22	-0.811	-0.54	-0.396	-0.669	0.174	-0.235	-1.12	-0.495	-0.197	-1.23	-0.383	0.101 (inactive)
COCCOC(=O)N1C(=O)[C@@]2(c3cc(C#Cc4ccc(OC)cc4)ccc31)[C@H](c1ccc(O)cc1)N1[C@H](c3ccccc3)[C@H](c3ccccc3)OC(=O)[C@H]1[C@@H]2C(=O)Nc1nc2ccccc2s1	0.576	0.303 (inactive)	-0.0299	-0.124	0.537	1.54	-0.0159	1.3	0.0727	1.16	0.513	1.19	-0.0177	0.939	1.26	0.499	-2.06	0.617	0.649	-0.894 (inactive)
CC(C)N1CC=CC23O[C@@H]4C=CCOC(=O)[C@@H]4[C@H]2C(=O)N(CCCCCO)[C@@H]3C1=O (stereo not given in full)	1.02	-0.194 (inactive)	-0.12	-0.153	0.733	1.64	0.915	-0.135	-0.574	0.823	2.11	-0.01	0.345	-1.86	-0.382	-0.377	-0.178	0.204	0.0322	-3.48 (inactive)
CCCCC(=C=CC[C@H](O)c1cccc(OCCO)c1)C[C@H](O)c1ccccn1	0.424	0.152 (inactive)	-0.0014	-0.153	0.693	-0.0434	-0.165	-0.15	0.23	0.503	0.536	-0.0708	-0.0538	0.538	0.346	0.257	0.782	0.38	0.0704	-0.167 (inactive)
COC(=O)[C@@]1(Cc2ccc(OC)cc2)[C@H]2c3cc(C(=O)N4CCCC4)n(CCc4ccc(O)c(O)c4)c3C[C@H]2CN1C(=O)c1ccccc1	0.881	-0.2 (inactive)	0.144	0.336	0.79	3.42	0.932	-0.0777	-0.237	0.0245	2.44	1.17	0.384	0.421	0.442	-0.736	-0.72	-0.958	1.22	-7.43 (inactive)
CC(C)OC(=O)C=C1C[C@@H](c2cccc(Cl)c2)O[C@@H](c2cccc(Cl)c2)O1	0.466	0.806 (inactive)	-0.137	0.0234	0.299	1.68	0.484	-0.296	-0.579	0.99	1.72	0.824	0.526	-0.105	-0.545	-0.122	-0.143	-1.1	0.751	0.924 (inactive)
O=C1NC(=O)C2C1C=CC(C(O)c1ccc(I)cc1)N2Nc1ccc(Cl)cc1Cl (stereo not given)	0.99	-0.234 (inactive)	0.387	0.127	0.404	1.61	0.943	1.22	-0.776	1.09	0.258	1.03	0.741	0.978	0.73	-0.451	0.535	-0.199	0.661	-1.33 (inactive)
C=CCNC(=O)[C@H]1[C@@H]2C(=O)O[C@@H](c3ccccc3)[C@@H](c3ccccc3)N2[C@@H](c2ccc(O)cc2)[C@]12C(=O)Nc1ccc(C#CCCO)cc12	0.138	-0.157 (inactive)	-0.112	-0.198	0.656	-0.0099	0.75	-0.319	-0.559	-0.065	-0.0591	-0.338	0.459	-0.297	0.265	-0.869	0.0152	0.358	-0.48	0.361 (inactive)
C=CCC(OC(C)=O)[C@@H]1[C@@H](N(Cc2ccc(-c3cccc(C(F)(F)F)c3)o2)C(=O)c2cccc3ccccc23)c2cc(OCCCO)ccc2N1C(=O)Cc1ccc2ccccc2c1 (stereo not given in full)	0.426	0.111 (inactive)	-0.0465	-0.102	0.0886	0.58	-0.0395	0.153	0.421	-0.146	0.383	-0.688	0.172	0.702	0.37	-0.129	-0.65	-0.0051	0.178	0.335 (inactive)
CC(C)(C)OC(=O)CC[C@]1(C(N)=O)N=C(c2ccc(OCCCO)cc2)O[C@H]1c1ccccc1	0.963	0.0933 (inactive)	0.405	0.133	0.848	3.21	0.834	1.25	-1.34	0.32	2.07	1.2	0.35	0.407	0.839	0.29	1.04	-0.388	1.48	-0.47 (inactive)
COC(=O)[C@@]1(Cc2ccccc2)[C@H]2c3cc(C(=O)N4CCCC4)n(Cc4ccc(O)c(OC)c4)c3C[C@H]2CN1C(=O)c1ccccc1	0.638	-0.0662 (inactive)	0.63	0.302	0.83	2.37	0.0364	0.008	-1.62	0.284	0.882	1.27	0.553	-0.685	0.284	-0.638	1.15	-0.0456	0.504	1.04 (inactive)
